BAZ2B block: BAZ2B (human) inhibition | AlphaScreen BAZ2B-H3K14Ac peptide displacement | 360,000 tested, 4.4% active | Potency, µM (top dose mostly 114 µM), without a hit: at the top dose activity change, negative = inhibition, actives largely listed as inhibitors | Q9UIF8; note: % is set by controls: 0 for no effect and ±100 for the full control effect; nearly all actives have a fitted effect of over 60% in size
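Inhibition is scored as reduced AlphaScreen emission. The BAZ2B/b-H3(5-23)K14Ac complex (50 nM each) in PBS pH 7.4, 0.01% Tween-20 meets compound (up to 110 uM) for 30 min at RT before bead addition.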
Sfp inh: inhibitors of Bacillus subtilis Sfp phosphopantetheinyl transferase. 310,000 tested, 3.5% active. Biochemical Sfp PPTase activity, qHTS. Potency, µM, inactives show largest response in the series, negative = inhibition, usual class: inhibitors;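 note: the enzyme is Sfp with the accession as filed and its product quenches rhodamine fluorescence; 0% = enzyme reaction without inhibitor and -100% = no enzyme wells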
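After 15 min at room temperature with compound, 15 nM Sfp received 5 uM rhodamine-CoA plus 12.5 uM BHQ-2-ybbR (50 mM Hepes pH 7.6, 10 mM MgCl2). Rate came from the fluorescence difference over 30 min, ex 525/em 598 nm.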
HP1b binding inh: HP1-beta chromodomain-methylated histone interaction inhibition; 390,000 tested, 0.56% active; Potency, µM (doses to about 114 µM), for the others: at the highest dose activity change, negative = inhibition, hits mostly inhibitors; AlphaScreen HP1-beta / biotin-H3K9me3 peptide binding; P83916; note: nearly all actives have a fitted effect of over 70% in size
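HP1-beta protein (50 nM final) preincubated 30 min at room temperature with biotinylated H3(1-18)K9me3 peptide (50 nM) in PBS pH 7.4, 0.01% Tween-20, then compound added for 30 min. AlphaScreen streptavidin donor/nickel chelate acceptor beads (10 ug/mL final), 30 min dark, luminescence read.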
L3MBTL1 block: blocks human L3MBTL1; Q9Y468; AlphaScreen L3MBTL1–H3K9me1 peptide binding; Potency, µM (titrated, usually from 57.1 µM), inactives show top-dose activity, negative = inhibition, usual class: inhibitors; 230,000 tested, 0.66% active; AID 485360; note: % is set by controls: 0 for no effect and ±100 for the full control effect; nearly all actives have a fitted effect of over 60% in size
Target sequence (Q9Y468 whole entry, looked up): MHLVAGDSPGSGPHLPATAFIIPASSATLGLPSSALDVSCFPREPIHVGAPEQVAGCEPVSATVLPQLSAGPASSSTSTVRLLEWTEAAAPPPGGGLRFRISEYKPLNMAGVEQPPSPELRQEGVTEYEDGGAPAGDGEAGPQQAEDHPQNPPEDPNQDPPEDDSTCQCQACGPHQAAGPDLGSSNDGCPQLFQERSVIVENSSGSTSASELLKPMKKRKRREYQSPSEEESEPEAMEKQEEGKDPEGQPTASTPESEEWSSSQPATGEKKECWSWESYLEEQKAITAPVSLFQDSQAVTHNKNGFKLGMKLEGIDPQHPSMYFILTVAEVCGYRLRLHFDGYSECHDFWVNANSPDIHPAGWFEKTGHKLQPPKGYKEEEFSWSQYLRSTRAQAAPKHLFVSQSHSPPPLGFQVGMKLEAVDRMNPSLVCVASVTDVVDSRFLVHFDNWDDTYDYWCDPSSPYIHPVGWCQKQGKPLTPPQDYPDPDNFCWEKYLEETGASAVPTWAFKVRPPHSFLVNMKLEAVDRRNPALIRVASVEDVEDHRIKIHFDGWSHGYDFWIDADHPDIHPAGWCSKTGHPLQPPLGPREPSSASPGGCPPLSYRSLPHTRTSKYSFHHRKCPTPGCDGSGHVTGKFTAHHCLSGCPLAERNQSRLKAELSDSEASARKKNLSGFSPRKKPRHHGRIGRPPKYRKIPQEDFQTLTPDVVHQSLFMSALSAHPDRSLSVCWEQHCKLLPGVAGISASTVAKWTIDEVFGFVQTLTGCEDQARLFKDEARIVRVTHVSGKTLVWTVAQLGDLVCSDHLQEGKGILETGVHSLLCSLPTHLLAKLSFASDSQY
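AlphaScreen assay: L3MBTL1 (50 nM final) was preincubated 30 min at room temperature with biotinylated H3(1-15)K9me1 peptide (75 nM final), then 30 min with library compounds; streptavidin donor and nickel chelate acceptor beads (10 ug/mL final) added, 30 min dark.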
G9a block: G9a (human) methyltransferase inhibition; 350,000 tested, 8.8% active; Q96KQ7; G9a H3K9 monomethylation, AlphaScreen, 2 h; Potency, µM (series often up to 102 µM), without a hit: at the highest dose activity, negative = inhibition, most hits filed as inhibitors; note: % is set by controls: 0 for no effect and ±100 for the full control effect; nearly all actives have a fitted effect of over 75% in size
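AlphaScreen read-out: biotin-H3K9 peptide (500 nM) methylation by 20 nM enzyme with 20 uM SAM, 2 h at room temperature after 15 min compound preincubation; anti-monomethyl H3K9 antibody plus donor/acceptor beads, 10 min dark.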
JMJD2A Tudor inh: JMJD2A Tudor domain (human) inhibition | O75164 | AlphaScreen JMJD2A-Tudor / H3K4me3 peptide binding | Potency, µM (series often up to 114 µM), for the others: at the highest dose activity change, negative = inhibition, usual class: inhibitors | 390,000 tested, 4.4% active | AID 504339; note: % is set by controls: 0 for no effect and ±100 for the full control effect; nearly all actives have a fitted effect of over 50% in size
* marks the source's active call; other numbers are inactive results; ! = not active in a repeat; [ ] = another dose, or the depositor's remark. Rows were chosen to be rich in hits. Some 12% of all compounds tested hit in one or more screens of this group. Calls come from the whole dose curve; as a rule, active = well fitted curve in the direction sought with a large enough effect; inconclusive = small, poorly fitted or top-dose-only effect, or another doubt; inactive = no such curve, though single readings can be large; an effect the other way counts as inactive or inconclusive. Potency is the fitted concentration of half-maximal effect.

`CCN(C(=O)CN1CCN(c2ccc(O)cc2)CC1)c1c(N)n(Cc2ccccc2)c(=O)[nH]c1=O` gave Sfp inh 14.1µM*, HP1b binding inh -12.0%, L3MBTL1 block -2.9%, G9a block 8.91µM* and JMJD2A Tudor inh inconclusive.
Cc1cccc(-c2c3c(=O)n(C)c(=O)n(C)c3cn2CC2CCCO2)c1 (configuration not stated) was read as BAZ2B block -13.4%, Sfp inh -7.4%, HP1b binding inh 33.9%, L3MBTL1 block -0.7%, G9a block 39.8µM* and JMJD2A Tudor inh -10.4%.
For Cc1ccccc1NC(=S)Nc1ccc2[nH]c(=O)[nH]c2c1 the results were BAZ2B block -9.7%, Sfp inh -28.2%, HP1b binding inh -4.3%, L3MBTL1 block 3.9%, G9a block 50.1µM* and JMJD2A Tudor inh -16.2%.
For Cc1cc2cc(CNC(=S)Nc3ccc(OC(F)F)cc3)ccc2[nH]1 the results were BAZ2B block 44.7µM*, Sfp inh -1.3%, HP1b binding inh -15.2%, L3MBTL1 block -5.9%, G9a block -20.1% and JMJD2A Tudor inh inconclusive.
`CCOc1ccc(NC(=O)CCNS(=O)(=O)c2ccc3c(c2)CC(C)N3C(C)=O)cc1` (configuration not stated) gave BAZ2B block -13.8%, Sfp inh 14.4%, HP1b binding inh 15.3%, G9a block 9.0%[59 µM] and JMJD2A Tudor inh 25.1µM*.
Screening CCCCn1c(=O)c2oc3ccccc3c2n(Cc2ccc(OC)cc2)c1=O returned BAZ2B block -26.4%, HP1b binding inh 41.0%, G9a block 4.0%[59 µM] and JMJD2A Tudor inh 3.3%.
Screening COc1cc(C2C(=O)N(C3CCCCCC3)CC(=O)N2Cc2ccccc2)ccc1OC(C)C (configuration not stated) returned BAZ2B block -8.1%, HP1b binding inh 14.2%, G9a block 0.7%[59 µM] and JMJD2A Tudor inh -16.5%.
CCOC(=O)c1c(C)[nH]c(C)c1S(=O)(=O)NCC(=O)NCc1ccccc1C was read as BAZ2B block -3.6%, HP1b binding inh 13.2%, G9a block 3.4%[59 µM] and JMJD2A Tudor inh -13.0%.
Screening CCc1c(C)sc(NC(=O)c2cc(-c3ccc(OC)cc3)on2)c1C#N returned BAZ2B block -2.5%, HP1b binding inh 9.0%, G9a block 10µM* and JMJD2A Tudor inh 2.4%.
`O=C(NCSc1ccccc1)c1ccccc1` gave BAZ2B block 0.3%, HP1b binding inh 27.6%, L3MBTL1 block 10.3%, G9a block 2.3%[2.33 µM] and JMJD2A Tudor inh -8.5%.
COC(=O)[C@@]1(Cc2ccc(F)cc2)[C@H]2c3cc(C(=O)N4CCCC4)n(CCc4c[nH]c5ccc(OC)cc45)c3C[C@H]2CN1C(=O)c1ccccc1 was read as BAZ2B block inconclusive, Sfp inh 14.5%, L3MBTL1 block -6.0% and G9a block 39.8µM*.
For Cn1c(=O)c2[nH]c(N/N=C(/C#N)C(N)=O)nc2n(C)c1=O the results were BAZ2B block inconclusive, Sfp inh 56.2µM*, HP1b binding inh -3.4%, L3MBTL1 block 3.4%, G9a block 14.1µM* and JMJD2A Tudor inh -19.3%.
CCOc1ccc2c(c1)c(=O)c(C(=O)c1ccccc1)cn2Cc1ccccc1 was read as BAZ2B block -26.0%, HP1b binding inh 22.7%, G9a block -27.0%[59 µM] and JMJD2A Tudor inh 5.4%.
CCC(C)NC(=O)C1=CCN(S(=O)(=O)c2ccc(C)cc2)CC1 (configuration not stated) was read as BAZ2B block -0.1%, Sfp inh 1.3%, HP1b binding inh 5.6%, G9a block 50.1µM* and JMJD2A Tudor inh -11.6%.
`CC1CCCCN1C(=O)CSc1nnc(-c2ccccc2O)o1` (configuration not stated) gave BAZ2B block 2.5%, Sfp inh 10.5%, HP1b binding inh 25.2%, G9a block inconclusive and JMJD2A Tudor inh -14.4%.
`CN(CC(=O)Nc1cccc(F)c1)C(=O)c1cc(-c2cccs2)nn1-c1ccccc1` gave BAZ2B block inconclusive, HP1b binding inh 14.3%, L3MBTL1 block -10.2%, G9a block 50.1µM* and JMJD2A Tudor inh -23.4%.
CC1CCN(C(=O)CSc2nnc(Cc3cccn3C)n2-c2ccc(F)cc2)CC1 was read as BAZ2B block -34.1%, Sfp inh 7.2%, HP1b binding inh -10.9%, L3MBTL1 block -13.9%, G9a block inconclusive and JMJD2A Tudor inh inconclusive.
`COc1ccc(CC(=O)NCC(c2ccc(N(C)C)cc2)N2CCOCC2)cc1OC` (configuration not stated) gave BAZ2B block -13.8%, HP1b binding inh 27.1%, G9a block -1.3%[12.7 µM] and JMJD2A Tudor inh 6.0%.
Screening O=C(O)Cc1sc(-c2ccccc2)nc1-c1ccccc1 returned BAZ2B block -8.0%, Sfp inh -4.7%, HP1b binding inh 34.7%, L3MBTL1 block 9.4%, G9a block inconclusive and JMJD2A Tudor inh -20.8%.
c1cncc(-c2nc(NCc3cccs3)c3ccccc3n2)c1 was read as BAZ2B block -7.5%, Sfp inh 79.4µM*!, HP1b binding inh 30.3%, L3MBTL1 block 4.1%, G9a block 1.0%[0.501 µM] and JMJD2A Tudor inh -19.6%.
`CCCC(=O)Nc1sc2c(c1C(=O)OC)C(C(=O)OC)CC2` (configuration not stated) gave BAZ2B block 9.0%, Sfp inh -7.4%, HP1b binding inh 11.1%, L3MBTL1 block -3.5%, G9a block -3.0%[59 µM] and JMJD2A Tudor inh -11.5%.
For CCOC(=O)c1c(C)[nH]c(C)c1C(=O)COC(=O)c1ccccc1O the results were BAZ2B block -34.3%, Sfp inh 9.4%, HP1b binding inh 7.5%, L3MBTL1 block -2.4%, G9a block 50.1µM* and JMJD2A Tudor inh -20.7%.
NC(=S)NN=Cc1ccc(-c2ccc(S(=O)(=O)Nc3ncccn3)cc2)o1 was read as HP1b binding inh inconclusive, L3MBTL1 block 28.2µM* and JMJD2A Tudor inh 50.1µM*.
For Cc1ccc2nc(SCc3nc4ccccc4c(=O)[nH]3)[nH]c2c1 the results were BAZ2B block -17.1%, Sfp inh 44.7µM*, HP1b binding inh 2.1%, L3MBTL1 block 4.8%, G9a block 39.8µM* and JMJD2A Tudor inh inconclusive.
COCCNC(=O)/C(C#N)=C/c1ccccc1Br was read as BAZ2B block -13.0%, Sfp inh 4.6%, HP1b binding inh -3.4%, L3MBTL1 block 1.0%[11.4 µM], G9a block 4.2% and JMJD2A Tudor inh 17.8µM*.
`CC(CCc1ccccc1)NC(=O)CN1CCN(c2ccc(O)cc2)CC1` (configuration not stated) gave BAZ2B block inconclusive, Sfp inh 10µM*, HP1b binding inh 89.1µM*, L3MBTL1 block -13.3%, G9a block 7.94µM* and JMJD2A Tudor inh 44.7µM*.
c1cncc(CNc2ncnc3ccc(-c4cccnc4)cc23)c1 was read as BAZ2B block -24.8%, Sfp inh 79.4µM*, HP1b binding inh 40.5%, L3MBTL1 block 11.0%, G9a block 0.7%[12.7 µM] and JMJD2A Tudor inh inconclusive.
`COCCn1c(C)cc(C(=O)CSc2n[nH]c(N)n2)c1C` gave BAZ2B block -31.1%, Sfp inh 25.1µM*, HP1b binding inh 10.0%, L3MBTL1 block 14.1%[11.4 µM], G9a block inconclusive and JMJD2A Tudor inh -16.1%.

Screening results from PubChem.
